The values that follow come from ChEMBL document CHEMBL1156829.

The full ranking holds about 5,400 compounds; the median of “IFI” is about 2, and the highest 2% start at about 22. Many of the other results were omitted from the sample, so the highest values are more common in it than they were.

This assay is described as follows: NOVARTIS: Inhibition Frequency Index (IFI) - the number of HTS assays where a compound showed > 50% inhibition/induction, expressed as a percentage of the number of assays in which the compound was tested. The assay is classed as functional.
As to `Oc1ccc(C=NN=C(Nc2ccccn2)c2ccccn2)c(O)c1`, the IFI came to 23.1%.
The value for `CC(=O)N(C)C1=C(N2CCOCC2)C(=O)c2ccccc2C1=O` was 22.1%; that for `OC(Cn1nnc2ccccc21)Cn1c2ccc(Br)cc2c2cc(Br)ccc21` (configuration not stated) was 2.01%; that for `Cc1nc2ccc(Cl)cc2c(O)c1I` was 0.752%.
As for `COC(=O)C1=CNC=C(C(=O)OC)C1c1cc(OC)c(OC)c(OC)c1`, the figure is 2.38%.
`CC(C)NC(=O)c1ccc2c(c1)N=C(c1ccccc1)N(C1CC1)C2`: the IFI came out at 2.47%.
As for `CC(=O)N(C1=C(N2CCOCC2)C(=O)c2ccccc2C1=O)c1cccc(Cl)c1`, the figure is 0%; as for `O=C(NN=CC(Br)=Cc1ccccc1)c1ccc(F)cc1`, 0%; as for `O=c1cc(NC2CCN(CCCc3ccccc3)CC2)c2cc(Cl)ccc2o1`, 0%.
The value for `COCC(=O)NCc1ccc(OC2CCN(CC(c3ccccc3)c3ccccc3)CC2)cc1` was 1.41%; that for `COC(=O)c1sc(-c2ccccc2)cc1NC(=O)c1ccc(S(=O)(=O)N2CCCCCC2)cc1` was 0%.
As for `O=C(C1=C(O)C(=O)N(CCCn2ccnc2)C1c1ccccc1[N+](=O)[O-])c1ccccc1` (configuration not stated), the figure is 0%; as for `OC1=C2C(=Nc3ccccc3SC2c2ccccc2)c2ccccc21` (configuration not stated), 2.25%.
As to `Cc1cc(/C=C2/SC(=S)N(CC(=O)O)C2=O)c(C)n1-c1ccccc1`, the IFI was found to be 0%.
As for `O=C(c1ccc2nc(N3CCCCC3)sc2c1)N1CCN(Cc2ccc3c(c2)OCO3)CC1`, the figure is 2.86%; as for `O=C1c2ccccc2-[n+]2ccc3c([nH]c4ccccc43)c21`, 41.2%; as for `COc1ccccc1NC1=CC(=NS(=O)(=O)c2ccc(F)cc2)c2ccccc2C1=O`, 15.4%.
The value for `CCCCNC(=O)C(CC)Sc1nnc(-c2ccc(C)cc2)c(-c2ccc(C)cc2)n1` (configuration not stated) was 0%; that for `CC[n+]1c(/C=C/N(C)c2ccccc2)n(-c2ccccc2)c2ccc(-c3nc4ccccc4s3)cc21` was 29.2%; that for `Cc1c(Cl)cccc1NC(=S)N(CCCN(C)c1ccccc1)Cc1cccn1Cc1ccc(Cl)cc1` was 6.45%.
As for `Nc1ccc(-c2nc3cc(-c4ccc5[nH]c(-c6ccc(N)cc6)nc5c4)ccc3[nH]2)cc1`, the figure is 27.3%; as for `O=C(NN=Cc1ccc(O)cc1O)c1ccncc1`, 2.73%.
The compound `CCN1/C(=C\C=C2/SC(=S)N(c3ccccc3)C2=O)C(C)(C)c2cc(-c3ccccc3)ccc21` came in with an IFI of 25%.
With `COc1ccc(-c2c[n+](CC(=O)O[C@H]3C[C@H](C)CC[C@@H]3C(C)C)c3n2CCCCC3)cc1`, the IFI worked out at 21.9%.
As for `CCOc1ccc(NC(=O)C2c3ccccc3C(=O)N(CC(C)C)C2c2cccs2)cc1` (configuration not stated), the figure is 6.25%; as for `O=C(c1cccc([N+](=O)[O-])c1)c1ccc(Cl)c(Cl)c1`, 0%; as for `CCSC1=CC(=O)c2ccccc2C1=O`, 24.3%.
As for `COc1cccc(N2C(=O)/C(=C/c3cccnc3)SC2=S)c1`, the figure is 0%; as for `COC(=O)c1cn([C@H]2C[C@@H](C(=O)NCc3ccc(OC)cc3)N(Cc3ccsc3)C2)nn1`, 1.98%; as for `Cc1ccc(S(=O)(=O)Oc2ccc(C=NN=C(N)N)cc2)cc1`, 0%.
As for `CC(=O)Nc1cc(C(=O)Nc2ccc(C3=NCCN3)cc2)ccc1C(=O)Nc1ccc(C2=NCCN2)cc1`, the figure is 0%; as for `CC(=O)c1ccc2c3c(onc13)-c1ccccc1C2=O`, 0%.
